Laboratory results from PubChem BioAssay AID1835 (Johns Hopkins Ion Channel Center, 2009).
About 750 (31%) of roughly 2,400 compounds were called active.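 The calls were made as follows: active = median signal gain over dofetilide-blocked control wells reaching their mean plus 3 SD, so readout 1 at least 0; inactive = the rest.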 The list shows a part of the results.

biological target: Voltage-gated inwardly rectifying potassium channel KCNH2 (Homo sapiens) (UniProt Q12809); experiment: hERG protection against dofetilide inhibition, confirmation, cell-based, thallium flux, duplicate retest, dofetilide IC70 (AID 1835); details: hERG cell line, FluxOR thallium flux, dofetilide-blocked; at 10 µM; hits give high values
Sequence (Q12809 whole entry, looked up): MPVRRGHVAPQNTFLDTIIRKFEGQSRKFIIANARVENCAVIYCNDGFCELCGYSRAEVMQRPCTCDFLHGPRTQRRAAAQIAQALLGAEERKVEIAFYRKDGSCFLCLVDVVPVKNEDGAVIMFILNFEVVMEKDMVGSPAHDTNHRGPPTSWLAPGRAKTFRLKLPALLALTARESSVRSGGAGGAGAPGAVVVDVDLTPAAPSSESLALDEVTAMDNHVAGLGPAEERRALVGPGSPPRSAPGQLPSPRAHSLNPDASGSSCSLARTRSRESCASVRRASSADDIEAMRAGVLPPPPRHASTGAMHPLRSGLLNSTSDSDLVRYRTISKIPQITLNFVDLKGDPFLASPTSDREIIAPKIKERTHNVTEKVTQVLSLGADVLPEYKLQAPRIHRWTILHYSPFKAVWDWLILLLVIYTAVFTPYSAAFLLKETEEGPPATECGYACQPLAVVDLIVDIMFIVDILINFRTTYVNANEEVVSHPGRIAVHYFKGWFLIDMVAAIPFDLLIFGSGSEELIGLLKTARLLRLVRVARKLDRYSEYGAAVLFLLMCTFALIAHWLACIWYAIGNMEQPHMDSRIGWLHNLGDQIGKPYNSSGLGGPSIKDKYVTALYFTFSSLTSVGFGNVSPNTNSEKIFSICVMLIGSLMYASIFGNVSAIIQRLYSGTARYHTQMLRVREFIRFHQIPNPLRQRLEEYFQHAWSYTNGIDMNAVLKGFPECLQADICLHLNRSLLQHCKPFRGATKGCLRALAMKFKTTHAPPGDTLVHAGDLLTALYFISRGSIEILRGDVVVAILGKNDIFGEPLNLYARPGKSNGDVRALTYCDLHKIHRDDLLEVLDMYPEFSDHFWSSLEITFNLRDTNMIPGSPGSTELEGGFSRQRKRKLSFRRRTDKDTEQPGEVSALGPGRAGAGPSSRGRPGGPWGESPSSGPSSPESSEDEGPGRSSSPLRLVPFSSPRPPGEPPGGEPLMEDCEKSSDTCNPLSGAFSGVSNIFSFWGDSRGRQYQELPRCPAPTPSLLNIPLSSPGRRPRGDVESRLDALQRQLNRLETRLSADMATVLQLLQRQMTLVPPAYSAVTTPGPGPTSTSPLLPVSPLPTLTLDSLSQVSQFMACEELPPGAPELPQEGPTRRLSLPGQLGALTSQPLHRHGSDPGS

SMILES | activity increase over dofetilide control, less the hit threshold
Cc1ccccc1C(=O)NC(=S)Nc1sc2c(c1C#N)CCC(C)C2 (centres undefined) | -13% (inactive)
S=C(NCCc1ccccc1)N/N=C/c1c(Cl)cccc1Cl | -12% (inactive)
CC(=O)NCCc1nc2cc(NC(=O)c3ccc(Cl)cc3)ccc2n1C | -9% (inactive)
N#Cc1c(N)c(C(=O)c2ccccc2)n2ccccc12 | -2% (inactive)
CCSc1nc2c(sc3ccccc32)c(=O)n1C(C)C | 25% (active)
COC(=O)C1=NN(C(=O)c2ccc(C)cc2)C(O)(c2ccc(Cl)cc2)C1 (centres undefined) | 92% (active)
CCOC(=O)C1CCN(C(=O)COC(=O)c2nn(C)c(=O)c3ccccc23)CC1 | -23% (inactive)
c1ccc(OCc2nn3c(Cn4cnc5ccccc54)nnc3s2)cc1 | -10% (inactive)
N#Cc1ccc(OCc2nnc(-c3ccc([N+](=O)[O-])cc3)o2)cc1 | -3% (inactive)
O=C(NC(=S)N1CCN(c2c(Cl)cccc2[N+](=O)[O-])CC1)c1cccs1 | 2% (active)
CCOc1ccc(CC(C(N)=O)C(N)=O)cc1 | -12% (inactive)
COCC(=O)Nc1cc(C)cn(Cc2c(F)cccc2Cl)c1=O | -5% (inactive)
Nc1nc(O)c(N=Nc2ccc(S(N)(=O)=O)cc2)c(=O)[nH]1 | 6% (active)
Cc1ccc(C(C)NC(=O)c2ccc3c(c2)OCO3)cc1C (centres undefined) | 0% (inactive)
Cc1cccc(N2CCN(C(=O)C3CCN(S(=O)(=O)c4cccnc4)CC3)CC2)c1C | -8% (inactive)
CCOC(=O)N1CCN(C(=O)CN(c2ccc(OCC)cc2)S(C)(=O)=O)CC1 | -19% (inactive)
CCCOC(=O)CN1C(=O)c2ccc(C(=O)OCCC)cc2C1=O | -8% (inactive)
Cc1ccc(C(=O)NC(=S)N2CCN(c3cc(C)ccc3C)CC2)cc1 | -3% (inactive)
NC(=O)CC1NC(=O)c2ccccc21 (centres undefined) | -10% (inactive)
S=c1[nH]nc(-c2ccccc2)n1/N=C/c1ccc(-c2ccccc2Cl)o1 | -4% (inactive)
O=C(N/N=C/c1cc(Cl)ccc1O)c1ccccc1Br | -3% (inactive)
CCOC(=O)c1c(NS(=O)(=O)Cc2ccccc2)sc2c1CCCC2 | 69% (active)
CC(=O)C1=C(C)NC(=O)NC1/C=C/c1ccccc1 (centres undefined) | -1% (inactive)
COc1cccc(NC(=S)NC(C)c2ccc(OC)c(OC)c2)c1 (centres undefined) | -24% (inactive)
CCSC(=S)c1c(C)[nH]n(-c2ccccc2)c1=O | -19% (inactive)

SMILES | activity increase over dofetilide control, less the hit threshold
Cc1ccc(OCCC(=O)OC(C)C(=O)Nc2ccc(Cl)cn2)cc1 (centres undefined) | -11% (inactive)
CCOC(=O)c1cnc(-n2nc(C)cc2C)nc1NNc1nc(-c2ccccc2)cc(-c2ccccc2)n1 | -12% (inactive)
CC1CCCCC1NC(=S)NC(=O)c1sc2ccccc2c1Cl (centres undefined) | 5% (active)
O=C(CSCc1cnn(-c2ccccc2)c1-n1cccc1)NCc1cccnc1 | -22% (inactive)
COc1ccc(CNC(=O)C(=O)c2cn(CC(=O)N3CCCC3)c3ccccc23)cc1 | -21% (inactive)
CCOC(=O)N1CCN(C(=O)c2ccc(Cl)c(S(=O)(=O)Nc3ccccc3)c2)CC1 | 5% (active)
O=C(NC(=S)Nc1ccccc1N1CCCCC1)c1cccs1 | 11% (active)
S=c1[nH]cnc2scc(-c3ccccc3)c12 | 51% (active)
COc1ccc(CCNC(=O)CC(NS(=O)(=O)c2ccc(NC(C)=O)cc2)C(C)C)cc1OC (centres undefined) | -8% (inactive)
CCN1C(=O)/C(=C/c2ccc(C)s2)NC1=S | 14% (active)
CCCCCCc1cc2cc(-c3nnc(-c4ccccc4O)o3)c(=O)oc2cc1O | -16% (inactive)
Nc1ccc(NC(=O)Nc2ccc(N)cc2)cc1 | -3% (inactive)
COC(=O)CNC(=S)NC(=O)c1ccc(C(C)(C)C)cc1 | -8% (inactive)
COc1ccc(/C(C)=N/Nc2ccc(C(=O)O)cc2)c(OC)c1 | -12% (inactive)
Cc1n[nH]c(C)c1CCNC(=O)C1CCC(=O)N(Cc2ccccc2F)C1 (centres undefined) | -15% (inactive)
O=C(/C=C/c1ccccc1)c1cc(Br)ccc(=O)c1O | 19% (active)
c1ccc(SSc2ccccn2)nc1 | -21% (inactive)
C=CCNC(=O)COc1ccc(Oc2ccccc2)cc1 | -6% (inactive)
COc1ccc2c(C(=O)CN3CCN(c4ccccc4)CC3)c[nH]c2c1 | -10% (inactive)
COc1cc(Br)cc(C=Nc2cccc(C(F)(F)F)c2)c1O | -14% (inactive)
FC(F)c1nnc2c(Cl)cc(C(F)(F)F)cn12 | -11% (inactive)
CN(Cc1ccsc1)C(=O)CCc1nnc(Cc2c[nH]c3ccccc23)o1 | -8% (inactive)
Cc1cc(C(=O)NNC2CC(=O)N(c3ccc4ccccc4c3)C2=O)c(C)o1 (centres undefined) | -6% (inactive)
Cc1cc(C(=O)N/N=C/c2ccc(O)c([N+](=O)[O-])c2)n[nH]1 | -13% (inactive)
CC(=O)c1c(C)nc(C)nc1NC(=O)C(C)C | -16% (inactive)

SMILES | activity increase over dofetilide control, less the hit threshold
COc1ccc(C(=O)c2oc3ccccc3c2N)cc1 | -12% (inactive)
C=CCNC(=O)CC(=O)N/N=C/c1cccs1 | 0% (inactive)
O=C(N/N=C/c1ccc(Sc2ccccn2)o1)c1cc2ccccc2cc1O | 7% (active)
COC(=O)c1sc(NC(=S)NC(=O)c2ccccc2C)nc1C | 26% (active)
OC(CNCC(c1ccc(Cl)cc1Cl)c1c[nH]c2ccccc12)c1ccccc1 (centres undefined) | -48% (inactive)
Cc1csc(NC(=O)c2cc3c(s2)CCCC3)n1 | -5% (inactive)
Cc1cc(OCCN2CCCCCC2)ccc1[N+](=O)[O-] | -3% (inactive)
COc1cccc(CN(C)CC2CCCN(CCc3ccc(Cl)cc3)C2)c1OC (centres undefined) | -31% (inactive)
COC(=O)CC1C(=O)NCCN1C(=S)NC(=O)c1sc2ccccc2c1Cl (centres undefined) | -1% (inactive)
CCOC(=O)C1CCCCN1Cc1ccc(F)cc1 (centres undefined) | -14% (inactive)
Nc1nonc1C(=O)N1CCCC1 | -9% (inactive)
N=c1c2cn[nH]c2nc(SCC(=O)c2ccc(Br)cc2)n1-c1ccc(Br)cc1 | -3% (inactive)
O=C(CN1CCN(Cc2ccccc2)CC1)NCc1ccccc1Cl | -1% (inactive)
CS(=O)(=O)N1CCN(c2ccccc2NC(=O)Nc2cccc(Cl)c2)CC1 | -16% (inactive)
CCN(CC)C(=S)NC(=O)c1ccc(OC)c(Br)c1 | 11% (active)
COC(=O)c1ccc(C2C(C#N)=C(N)Oc3cc(O)ccc32)cc1 (centres undefined) | 69% (active)
CC1c2nc3ccccc3n2C(CC(=O)NCCCN2CCOCC2)C(=O)N1Cc1ccccc1 (centres undefined) | -8% (inactive)
Cc1ccc(C(=O)CC(=O)c2cc(Cl)ccc2O)cc1 | 8% (active)
Cc1cc(=O)oc(C)c1C(=O)NCCC(C)C | -17% (inactive)
CN1C(=O)c2ccc(C(=O)NCc3ccccc3)cc2C1=O | -16% (inactive)
O=C(N1CCOCC1)N1CCC(c2nc(-c3ccc(S(=O)(=O)N4CCOCC4)cc3)no2)CC1 | -12% (inactive)
O=C(NC1CCN(c2ncccn2)CC1)c1c(F)cccc1F | -2% (inactive)
COc1ccccc1Cn1c(=S)[nH]c2ccc(Br)cc2c1=O | 6% (active)
Cc1cccc(NC(=S)NC(=O)c2cc(-c3ccccc3)nc3ccccc23)c1 | 8% (active)
Cc1snnc1C(=O)NC(=S)Nc1ccccc1 | 30% (active)

SMILES | activity increase over dofetilide control, less the hit threshold
N#Cc1cccc(N=c2ssnc2Cl)c1 | -32% (inactive)
COc1ccc(C(=O)CC(=O)C(=O)Nc2ccc(C)c(Cl)c2)cc1 | 0% (inactive)
CCOc1ccc(C(=O)N(CN2CCCC2=O)c2ccc(C)cc2)cc1 | 10% (active)
Cc1sc2nc(CN3CCOCC3)[nH]c(=S)c2c1C | 92% (active)
CN(C(=S)NC(=O)c1ccccc1Br)C1CCCCC1 | 1% (active)
CCOc1ccc(NC(=O)CSc2nc3nc(C)cc(C)n3n2)cc1 | -8% (inactive)
O=c1c(-c2ccc(Cl)cc2)[n+]([O-])c2ccccc2n1O | 64% (active)
Cc1ccc2nc(-c3ccccn3)cc(C(=O)NC3CCN(C)CC3)c2c1 | -19% (inactive)
Oc1ccc(Cl)cc1C1=NNC(c2cccs2)C1 (centres undefined) | 10% (active)
Cc1cc([N+](=O)[O-])ccc1-c1ccc(C2Nc3ccccc3C(=O)N2O)o1 (centres undefined) | 7% (active)
CC(NC(=O)c1ccc(Br)cc1)c1ccc2c(c1)CCCC2 (centres undefined) | 12% (active)
CC(C)Cn1c(=S)[nH]c2cc(Cl)ccc21 | 5% (active)
O=C(NC(=S)Nc1cc(C(F)(F)F)ccc1Cl)c1ccccc1 | 1% (active)
O=C(c1cccs1)N1CCN=C1SCc1ccccc1 | -20% (inactive)
O=C(NC(=S)N1CCCCCC1)c1ccc(Cl)cc1Cl | 11% (active)
O=c1c2ccccc2nc(-c2cccc(Cl)c2)n1O | 39% (active)
CC1(C)CC(NC(=O)c2ccc(Cl)cc2Cl)CC(C)(C)N1 | 2% (active)
O=C(N=C1SC2CS(=O)(=O)CC2N1c1cccc(Cl)c1Cl)C1CCCO1 (centres undefined) | -15% (inactive)
Cc1nc(NC(=O)c2ccco2)sc1C(=O)O | -10% (inactive)
O=C(COC(=O)C1C2CC3OC(=O)C1C3C2)Nc1ccc(Cl)cc1 (centres undefined) | -17% (inactive)
CSc1nc(-c2ccccc2)[nH]c(=S)c1C(C)=O | 61% (active)
Cc1ccccc1C(=O)NNC(=O)C(=O)Nc1cccc(Cl)c1C | 27% (active)
O=C(O)CSCc1c(F)cccc1Cl | -7% (inactive)
COC(=O)C1CN(C(=O)COc2ccc(C)c(C)c2)c2ccccc2O1 (centres undefined) | -11% (inactive)
